PubChem BioAssay AID1851 (National Center for Advancing Translational Sciences (NCATS), 2009)
The campaign covered roughly 16,000 compounds. About 5,800 (36%) were called active. Roughly 23% stayed inconclusive and do not appear here. Calls come from the whole dose curve; as a rule, active = well fitted curve in the direction sought with a large enough effect; inconclusive = small, poorly fitted or top-dose-only effect, or effect the other way; inactive = no such curve, though single readings can be large or run the other way. This is one part of the list.
% is set by controls: 0 for no effect and ±100 for the full control effect.

These molecules were tested against Cytochrome P450 2C19 (Homo sapiens) (UniProt P33261) (assay: Cytochrome panel assay with activity outcomes). Conditions: recombinant CYP, pro-luciferin dealkylation, luminescence, p450-cyp2c19; series mostly up to 57.1 µM.
Cytochrome P450 2C19 (Homo sapiens), sequence (P33261 whole entry, looked up): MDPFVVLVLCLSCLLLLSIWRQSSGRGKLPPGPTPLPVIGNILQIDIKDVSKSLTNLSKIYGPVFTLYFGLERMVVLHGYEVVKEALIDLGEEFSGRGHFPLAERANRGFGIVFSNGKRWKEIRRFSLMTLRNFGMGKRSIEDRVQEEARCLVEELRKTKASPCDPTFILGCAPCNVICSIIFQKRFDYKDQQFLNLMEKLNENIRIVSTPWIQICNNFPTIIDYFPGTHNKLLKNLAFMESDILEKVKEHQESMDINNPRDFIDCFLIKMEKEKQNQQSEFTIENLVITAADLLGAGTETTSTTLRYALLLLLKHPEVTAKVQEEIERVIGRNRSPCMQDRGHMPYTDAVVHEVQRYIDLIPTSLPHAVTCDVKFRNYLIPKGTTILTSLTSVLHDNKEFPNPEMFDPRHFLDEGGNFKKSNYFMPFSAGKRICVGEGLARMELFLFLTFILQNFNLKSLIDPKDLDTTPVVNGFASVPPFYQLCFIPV
In the case of `Cn1cccc1C(=O)N1CCC2(CCN(C(=O)Nc3cccc(F)c3)CC2)CC1`, the AC50 is reported as “inactive”. In the case of `O=c1c(-c2cccc(F)c2)nc2cncnc2n1Cc1ccccc1Cl`, the AC50 is reported as 0.794 µM (active). In the case of `O=C(N/N=C1/C[C@@H](O)[C@@H](O)[C@@H]2[C@@H]3C(=O)N(Cc4ccccc4)C(=O)[C@H]3CC[C@@H]12)OCc1ccccc1`, the activity, negative = inhibition is reported as 9.42% [at 11.4 µM] (inactive). In the case of `Cc1c(N(C)C)c(=O)n(-c2ccccc2)n1C`, the AC50 is reported as “inactive”. `NCCCC(=O)O` was tested, and the AC50 was “inactive”. `NC(=O)Cn1c(=O)n(Cc2ccco2)c(=O)c2c3c(sc21)CCCCC3` was tested, and the AC50 was 2.82 µM (active). `COc1ccccc1/C=C/C=N/N1CCN(Cc2cccc3ccccc23)CC1` was tested, and the AC50 was 14.1 µM (active). With `COC(=O)C1=C(NC(=O)c2cccc(OC)c2)CCS1` the AC50 was 14.1 µM (active). `Cc1cc(N(CN2CCCC2=O)C(=O)c2ccc(F)cc2)no1` was tested, and the AC50 was “inactive”. In the case of `O=[N+]([O-])c1ccc(N2CCCCC2)c(Cl)c1N1CCCCC1`, the AC50 is reported as 1.41 µM (active). In the case of `CN(C)c1ccc(-c2cc(-n3ccnc3)ncn2)cc1`, the AC50 is reported as 7.94 µM (active). For `Cc1noc(C)c1-c1ccc2ncnc(NCCN3CCOCC3)c2c1`, the AC50 was “inactive”. For `CC(=O)OCC(=O)[C@@]1(O)CC[C@@H]2[C@H]3CCC4=CC(=O)CC[C@]4(C)[C@]3(F)[C@@H](O)C[C@@]21C`, the AC50 was “inactive”. `C/C(=C\C(=O)c1ccc(Br)cc1)NCc1ccc2c(c1)OCO2` was tested, and the AC50 was 8.91 µM (active). For `COc1ccccc1CN1CCCC2(CCN(C(=O)c3cccn3C)CC2)C1`, the AC50 was “inactive”. In the case of `CCCCOc1ccc(C(=O)N/C(=C\c2cccc([N+](=O)[O-])c2)C(=O)OCCC)cc1`, the AC50 is reported as “inactive”. With `CSc1c(-c2ccccc2)nc2ccc(Cl)cc2c1C(=O)O` the AC50 was “inactive”. For `CCOC(=O)c1ccc(Nc2nc(-c3cccnc3)nc3ccccc23)cc1`, the AC50 was 3.55 µM (active). With `COCCn1c(=O)cnc2cnc(Nc3ccccc3)nc21` the AC50 was “inactive”. With `O=C(Nc1nnc(SCc2ccc(Cl)cc2)s1)c1ccco1` the AC50 was 4.47 µM (active). For `COc1cccc(/C=N/n2nnc3c(cnn3-c3ccccc3)c2=O)c1`, the AC50 was “inactive”. For `Nc1ncnc2c1ncn2[C@@H]1O[C@@H](C(=O)NC2CC2)[C@H](O)[C@@H]1O`, the AC50 was “inactive”. For `O=C(NNS(=O)(=O)c1ccc(Cl)cc1)c1cnn(-c2ccccc2)c1-n1cccc1`, the AC50 was 1.12 µM (active). With `Cc1nn(CCc2n[nH]c(=S)n2-c2ccc(F)c(Cl)c2)c(C)c1[N+](=O)[O-]` the AC50 was 14.1 µM (active). With `Cc1ccsc1/C=N/Nc1nc(Cl)c(Cl)cc1Cl` the AC50 was 7.94 µM (active). For `COCCn1c(=O)c(CCc2ccccc2)nc2cnc(Oc3cccc(Cl)c3)nc21`, the AC50 was 15.8 µM (active). With `COc1cc2nc(N(C)CCCNC(=O)[C@@H]3CCCO3)nc(N)c2cc1OC` the AC50 was “inactive”. With `Cn1c(=O)[nH]c2ncn(C)c2c1=O` the AC50 was “inactive”. For `CS(=O)(=O)N1CCC2(CCN(Cc3nccs3)CC2)CC1`, the AC50 was “inactive”. With `COc1ccc([C@@H](C)c2cc3c(cc2O)OCO3)cc1` the AC50 was 0.1 µM (active). For `CC(C)(CO[C@H]1C[C@H]2CC[C@@]1(C)C2(C)C)[N+](=O)[O-]`, the activity, negative = inhibition was 12.6% [at 11.4 µM] (inactive). For `CN(C)CCCN1c2ccccc2C(C)(C)c2ccccc21`, the activity, negative = inhibition was 1.8% [at 11.4 µM] (inactive). `CC(=O)Nc1ccc(S(=O)(=O)NC(CC(=O)NCCC2=CCCCC2)C(C)C)cc1` (configuration not stated) was tested, and the AC50 was 10 µM (active). `Cc1ccc([N+](=O)[O-])cc1NC(=S)NC(=O)C(C)(C)C` was tested, and the AC50 was 2 µM (active). `CC(C)NC(=O)N1CCC2(CC1)CCN(C(=O)c1ccncc1)CC2` was tested, and the AC50 was “inactive”. In the case of `O=C1c2ccccc2NC(c2ccc3c(c2)OCO3)N1O` (configuration not stated), the AC50 is reported as 10 µM (active). In the case of `CN(C)Cc1ccccc1-c1nccc(NC2CC2)n1`, the AC50 is reported as “inactive”. For `CC(=O)Nc1ccc(NC(=O)C/C(C)=N/NC(=O)C(=O)N2CCCC2)cc1`, the AC50 was “inactive”. In the case of `CN(C)Cc1ccc(O)c(CN(C)C)n1`, the activity, negative = inhibition is reported as -0.0983% [at 11.4 µM] (inactive). For `Cn1cc(-c2nc3cncnc3n(C3CC3)c2=O)c2ccccc21`, the AC50 was “inactive”. `COc1ccc(C(=O)N2CCC3(CC2)CN(C(=O)Nc2ccccc2)C3)cc1` was tested, and the AC50 was “inactive”. `c1cc(CNCCN2CCNCC2)ccn1` was tested, and the activity, negative = inhibition was -34.1% [at 11.4 µM] (inactive). With `CCc1ccc(N(C(=O)c2ccoc2C)C(C(=O)NC2CCCC2)c2ccc(OC)cc2)cc1` (configuration not stated) the AC50 was 14.1 µM (active). For `CCCC[C@@H]1C[C@H]1C(NC(=O)Cc1ccccc1)c1ccc(Cl)cc1` (some centres not stated), the AC50 was 0.0501 µM (active). In the case of `C[C@H]1[C@@H](O)[C@@H](C)\C=C/C=C\C=C/C=C\C=C/C=C\C=C/[C@@H](O[C@H]2O[C@@H](C)[C@@H](O)[C@@H](N)[C@@H]2O)C[C@@H]2O[C@](O)(C[C@@H](O)C[C@@H](O)[C@@H](O)CC[C@@H](O)C[C@@H](O)CC(=O)O[C@H]1C)C[C@@H](O)[C@H]2C(=O)O` (stereo in doubt), the AC50 is reported as “inactive”. With `CC1=C(C(=O)OCc2ccccc2)C(c2ccc([N+](=O)[O-])cc2)NC(=O)N1CCCCCC(=O)O` (configuration not stated) the AC50 was “inactive”. For `O=C(c1cc(C(F)(F)F)cc(C(F)(F)F)c1)N1CCC[C@@]2(CCN(Cc3nccs3)C2)C1`, the AC50 was “inactive”. For `C[C@@H]1c2cccc(O)c2C(O)=C2C(=O)[C@@]3(O)C(O)=C(C(N)=O)C(=O)[C@@H](N(C)C)[C@@H]3[C@@H](O)[C@@H]21`, the AC50 was “inactive”. With `Cc1nc2ccccn2c1C(=O)CSc1ccccc1Cl` the AC50 was 2.82 µM (active). `CCOC(=O)C1=C(c2ccccc2)N=c2s/c(=C\c3cccc(O)c3)c(=O)n2C1c1cccs1` (configuration not stated) was tested, and the AC50 was 10 µM (active). For `c1ccc2c(Nc3ccncc3)nc(-c3ccc4c(c3)OCO4)nc2c1`, the AC50 was 3.98 µM (active). `CC(C)(C)c1cc(C(=O)O)c(CN2CCCCC2)o1` was tested, and the AC50 was “inactive”. In the case of `O=C(NC1CCCCC1)C(c1cccs1)N(C(=O)C(F)(F)F)c1ccccc1` (configuration not stated), the AC50 is reported as 1.58 µM (active). For `COc1ccc(N(C)S(=O)(=O)c2ccc3c(c2)CCC(=O)N3)cc1`, the AC50 was 6.31 µM (active). For `O=C(NC12CC3CC(CC(C3)C1)C2)c1ccc(COc2ccc(Cl)cc2[N+](=O)[O-])o1`, the AC50 was 3.55 µM (active). `NS(=O)(=O)c1cccc2c1c([N+](=O)[O-])cc1nc(O)c(O)nc12` was tested, and the AC50 was “inactive”. `COc1c(F)c(F)c(C(=O)O)c(Nc2ccc(C)cc2)c1F` was tested, and the AC50 was “inactive”.
